PfHsp90 yeast 2: inhibits growth of yeast expressing Plasmodium falciparum Hsp90 | inhibition, % at 9.4 µM | 310,000 tested, 0.32% active | S. cerevisiae expressing PfHsp90, BacTiter-Glo ATP, 48 h; yeast lacking PDR1 and PDR3 efflux regulators;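 active means every replicate shows inhibition above about 80%, whatever the replicate mean, limit read from the data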;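 further: 0% = DMSO neutral controls and 100% = 20 µM radicicol positive controls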
tim23-1 inh: inhibits growth of tim23-1 mutant yeast | S. cerevisiae tim23-1 growth, BacTiter-Glo luminescence, 24 h | inhibition, % at 20 µM | 330,000 tested, 1.3% active | AID 463212;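 active means growth inhibition of the mutant yeast at or above 50%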;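 further: temperature-sensitive mutant grown at 25 °C; plate controls were DMSO-treated mutant yeast for no effect and medium wells lacking yeast for full effect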
NALP1 inh: blocks the NALP1 inflammasome reconstituted in yeast; S. cerevisiae NALP1/ASC/caspase-1 growth, X-gal OD620, 72 h; inhibition, % at 10 µM; 280,000 tested, 0.61% active; AID 2071; in the data active means inhibition mostly above about 24%, no sharp cut-off; inactive means mostly below about 32%
NALP3 yeast inh: NALP3 inhibition in yeast; Yeast reconstituted NLRP3/ASC/caspase-1, beta-gal luminescence, 24 h; inhibition, % at 10 µM; 330,000 tested, 0.39% active;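 active means inhibition of 50% or more; inactive means inhibition below 50%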;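 further: plate controls were induced DMSO wells for no effect and uninduced yeast grown without galactose for full effect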
tim10-1 inh: growth inhibitors of tim10-1 mutant yeast; 330,000 tested, 2.2% active; AID 463190; inhibition, % at 20 µM; S. cerevisiae tim10-1 ts strain growth, BacTiter-Glo, 24 h;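 active means inhibition of at least 40%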;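 further: mutant grown at 25 °C; 0% = DMSO wells with yeast and 100% = wells holding no yeast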
TIM10 inh: growth inhibitors of TIM10 yeast strain | S. cerevisiae TIM10 strain growth, BacTiter-Glo luminescence, 24 h | inhibition, % at 10 µM | 330,000 tested, 1.4% active;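 active means inhibition of 40% or more at the single tested concentration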;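 further: wild-type TIM10 isogenic control strain grown at permissive 25 °C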
tim10-1 confirm: confirmation of tim10-1 mutant yeast growth inhibitors. S. cerevisiae tim10-1 ts strain growth, BacTiter-Glo, 24 h. 7,400 tested, 56% active. inhibition, % at 20 µM. AID 463213. shares compounds with tim10-1 inh;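 active means inhibition of yeast growth at or above a set limit in either of two repeat tests at 20 µM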;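 further: tim10-1 mutant grown at permissive 25 °C to find synthetic lethal compounds; 0% = DMSO yeast wells and 100% = medium wells without yeast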
TIM10 conf: confirmation of TIM10 yeast growth inhibitors. S. cerevisiae tim10 strain growth, BacTiter-Glo luminescence, 24 h. shares compounds with TIM10 inh. AID 463215. 4,600 tested, 63% active. inhibition, % at 10 µM;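 active means inhibition of yeast growth at or above a set limit in either of two replicates at 10 µM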;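 further: this counterscreen used the strain with wild-type TIM10; 0% = yeast with DMSO and 100% = medium wells lacking yeast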
tim23-1 confirm: tim23-1 yeast growth inhibition, confirmed | shares compounds with tim23-1 inh | S. cerevisiae tim23-1 growth, BacTiter-Glo luminescence, 24 h | inhibition, % at 20 µM | 4,400 tested, 83% active | AID 463218;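 active means inhibition above about 39% in either of two replicate wells at 20 µM, limit read from the data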;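 further: temperature-sensitive tim23-1 mutant grown at 25 °C; 0% = DMSO wells with yeast and 100% = medium wells without yeast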
An asterisk follows results filed as active; nt = no result given. This is a sample that favours compounds with a hit; in the whole collection about 4.1% have one here.

SMILES	PfHsp90 yeast 2	tim23-1 inh	NALP1 inh	NALP3 yeast inh	tim10-1 inh	TIM10 inh	tim10-1 confirm	tim23-1 confirm	others
C/C(=N/NC(=O)CN1CCN(Cc2ccccc2Cl)CC1)c1cccnc1	16.3	12.0	-6.4	10.5	-8.4	-5.3	nt	nt
COc1ccc(C2CC(=O)Oc3ccc(OC)cc32)cc1 (centres undefined)	-17.3	40.2	nt	nt	12.9	-2.1	nt	nt
CC(=O)c1ccc(N2Cc3ccccc3C2=NC(=O)c2cccs2)cc1	4.5	34.6	16.8	1.1	24.5	18.4	nt	nt
O=C(c1ccc([N+](=O)[O-])o1)N1CCc2ccccc21	-13.4	77.3*	-11.4	23.6	65.5*	67.3*	76.9*	85.7*	TIM10 conf=79.1*
Cc1cc(C)cc(OCC(=O)OC(C)C(=O)Nc2c(C)n(C)n(-c3ccccc3)c2=O)c1 (centres undefined)	-25.6	7.6	nt	-5.2	7.4	-3.6	nt	nt
CCOc1ccc(C(C)=O)cc1N1C(=O)C2C3C=CC(C3)C2C1=O (centres undefined)	nt	16.6	4.3	8.0	20.0	-3.9	nt	nt
O=[N+]([O-])c1cc(-c2nc(-c3ccncc3)no2)cc([N+](=O)[O-])c1	29.1	72.2*	28.1	13.2	76.1*	68.5*	66.9*	81.2*	TIM10 conf=-17.3
CCCC1Cc2c(sc(N)c2C#N)CO1 (centres undefined)	nt	11.3	7.9	11.9	-3.8	2.1	nt	nt
Cc1ccc(-c2cc(C(=O)N3CCN(c4ccc(F)cc4)CC3)c3ccccc3n2)o1	-44.8	51.0*	4.9	16.9	43.7*	26.8	25.9	43.8*
Cc1ccc(C(=O)/C=C/c2c[nH]c3ccccc23)cc1	-29.1	80.4*	19.6	37.6	44.4*	35.6	22.9	44.5*
O=C(/C=C/c1ccc(F)cc1)c1cc(Br)ccc1O	1.3	50.2*	-4.5	-22.3	45.1*	52.9*	71.0*	22.4	TIM10 conf=70.0*
COc1ccc(Cn2c(SCc3ccccc3C)nc3cc(OC)c(OC)cc3c2=N)cc1	11.1	50.9*	34.7	16.1	49.6*	3.2	-27.2	1.1
O=C(COc1ccc2c(c1)OCO2)Nc1nncs1	17.6	18.2	10.4	-0.4	12.2	0.0	nt	nt
O=C(Cn1c(=O)c(=O)n(Cc2ccccc2)c2ccc(Cl)cc21)NCC1CCCO1 (centres undefined)	16.1	11.7	4.1	13.0	23.9	6.0	nt	nt
CN(CCc1ccccc1)C(=O)c1ccc(NC(=O)Cc2ccc(NC(=O)C3CCCN(C(=O)C4CC4)C3)cc2)cc1 (centres undefined)	5.4	nt	nt	nt	nt	nt	nt	nt
S=C(Nc1ccc2nsnc2c1)NC1CCCCC1	-8.2	53.3*	17.1	9.0	52.8*	53.9*	33.2*	56.5*	TIM10 conf=22.1
CN=c1scc(-c2cccs2)n1/N=C/c1ccc(O)c(O)c1O	10.4	70.8*	-1.5	19.4	41.9*	32.0	19.4	84.1*
CCOC(=O)COc1c(C=O)cc(Br)cc1OC	nt	61.1*	-7.8	8.3	45.2*	65.3*	36.2*	75.2*	TIM10 conf=53.2*
CC1CC(C)CN(CCCNC(=O)CN2C(=O)c3cccnc3Oc3ccc(Cl)cc32)C1 (centres undefined)	-4.8	8.9	16.7	1.3	0.3	5.8	nt	nt
COc1cccc(-c2sc3ccc(OC)cc3c2-c2ccc(OCCN3CCCC3)cc2)c1	5.7	70.0*	nt	nt	40.4*	12.0	37.8*	45.5*
O=C(NC(=S)N1CCc2ccccc21)c1ccc(Br)o1	nt	63.6*	-2.2	9.4	62.3*	67.3*	56.5*	66.3*	TIM10 conf=57.1*
O=C(Nc1nc2ccc(Br)cc2s1)c1ccco1	-24.2	33.1	17.6	25.9	24.9	12.7	nt	nt
Cc1ccc(-c2nc3ncccc3o2)cc1NC(=O)c1ccc([N+](=O)[O-])o1	-30.8	84.5*	6.6	16.4	73.8*	83.2*	81.6*	5.7	TIM10 conf=85.3*
CCCc1cc(C(N)=O)c(NC(=O)c2ccoc2C)s1	3.3	65.4*	4.1	14.7	47.3*	34.0	34.0*	68.2*
CCOC(=O)c1c(C)oc2c1C(=O)c1ccccc1C2=O	-32.1	78.9*	4.8	-3.8	71.8*	72.5*	73.6*	93.9*	TIM10 conf=64.4*
SMILES	PfHsp90 yeast 2	tim23-1 inh	NALP1 inh	NALP3 yeast inh	tim10-1 inh	TIM10 inh	tim10-1 confirm	tim23-1 confirm	others
COc1cc(NC(=O)CCc2nnc3ccc(N4CCCCC4)nn23)cc(OC)c1OC	-8.9	0.9	10.8	-6.7	11.4	7.0	nt	nt
O=C1C(=O)c2c(C(=O)c3ccccc3)coc2-c2ccccc21	-22.6	70.8*	11.1	0.8	93.0*	73.7*	91.2*	64.6*	TIM10 conf=81.0*
CC(=O)O/N=C(/c1nonc1N)N1CCN(c2ccc([N+](=O)[O-])cc2Cl)CC1	13.7	63.5*	23.4	-7.4	62.0*	75.3*	66.8*	74.8*	TIM10 conf=84.5*
CC(Oc1ccc2ccc(=O)oc2c1)C(=O)NC(Cc1c[nH]c2ccc(O)cc12)C(=O)O (centres undefined)	-10.6	0.8	-0.4	16.8	15.0	2.2	nt	nt
CC(C)OC(=O)CSc1nc(N)c(C#N)c(-c2cccs2)c1C#N	nt	10.1	23.8	-3.1	15.8	6.0	nt	nt
O=S(=O)(c1ccc2[nH]c3c(c2c1)CCCC3)N1CCCCC1	0.0	48.8	-2.6	6.3	40.1*	41.3*	28.4	nt	TIM10 conf=34.5*
OC1CCN(c2c3c(nc4cc(-c5cccc(F)c5)nn24)CCCC3)CC1	6.2	50.5*	9.9	6.8	40.9*	14.5	19.4	34.9
Oc1c(N=NC(=S)Nc2ccccc2F)c2ccccc2n1Cc1ccccc1Cl	-11.4	31.3	3.3	16.6	22.5	27.0	nt	nt
Cc1cccc(NC(=O)CCS(=O)(=O)c2cc3c(cc2Cl)NC(=O)CO3)c1	16.2	2.2	0.1	6.1	-0.2	-11.0	nt	nt
CC(=O)c1cccc(NC(=O)c2ccc([N+](=O)[O-])o2)c1	-19.7	76.8*	nt	15.6	65.4*	46.6*	51.8*	72.3*	TIM10 conf=45.9*
Cc1ccc(S(=O)(=O)N2CCN(CC(O)COc3ccccc3)CC2)cc1 (centres undefined)	-28.5	21.5	11.3	22.0	10.0	5.7	nt	nt
COc1cc(OC)c(NC(=S)Nc2cc(Cl)cc(Cl)c2)cc1Cl	-4.2	53.7*	33.3	4.2	54.5*	41.1*	52.7*	58.5*	TIM10 conf=-9.4
Cc1sc(NC(=O)CCl)c(C(=O)c2ccccc2)c1C	-1.8	51.9*	29.0	19.8	43.1*	46.1*	39.0*	38.4*	TIM10 conf=9.4
CCCCCCNS(=O)(=O)c1ccc(Cl)s1	nt	56.2*	15.7	32.2	43.2*	-0.8	26.4	46.8*
C=C(C(=O)c1ccccc1)C(C)CC(=O)c1ccccc1 (centres undefined)	15.8	54.6*	38.2	16.6	44.0*	48.8*	59.5*	48.5*	TIM10 conf=55.9*
O=C(CCNS(=O)(=O)c1ccc(Br)cc1)Nc1cccc(F)c1	11.8	8.9	26.3	2.2	-1.3	10.6	nt	nt
